A selection: hits, their analogues and other compounds. The true share with any hit is near 10%.
ALDH1A1 block: ALDH1A1 (human) enzyme inhibition | P00352 | Purified ALDH1A1, NADH fluorescence, propionaldehyde substrate | Potency, µM (highest dose often 75.3 µM), for inactives: at the highest dose activity, negative = inhibition, actives largely listed as inhibitors | 220,000 tested, 7.3% active | AID 1030;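 further: potency means the concentration at half of the fitted maximal effect; plate controls were no enzyme wells and a reference inhibitor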
Target sequence (P00352 whole entry, looked up): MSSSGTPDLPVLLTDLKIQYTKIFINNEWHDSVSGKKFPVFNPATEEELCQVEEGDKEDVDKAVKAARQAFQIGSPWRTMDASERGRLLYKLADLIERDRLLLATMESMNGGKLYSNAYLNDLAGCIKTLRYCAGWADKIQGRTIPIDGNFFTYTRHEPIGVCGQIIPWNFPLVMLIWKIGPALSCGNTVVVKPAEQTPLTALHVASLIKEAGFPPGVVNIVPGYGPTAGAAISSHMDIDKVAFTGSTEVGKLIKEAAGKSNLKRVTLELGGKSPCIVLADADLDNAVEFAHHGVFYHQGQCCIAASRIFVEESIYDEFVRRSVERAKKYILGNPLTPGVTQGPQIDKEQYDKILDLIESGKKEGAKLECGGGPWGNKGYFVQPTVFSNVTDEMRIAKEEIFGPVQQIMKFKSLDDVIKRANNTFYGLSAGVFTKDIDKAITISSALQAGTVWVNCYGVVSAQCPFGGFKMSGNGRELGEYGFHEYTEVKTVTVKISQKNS
LMNA splice mod: changes lamin A minigene splicing in HeLa cells | HeLa LMNA splicing GFP/RFP minigene ratio, 48 h | Potency, µM (highest dose often 46.1 µM), for the others: at the highest dose ratio change, negative = inhibition, most hits filed as inhibitors | 200,000 tested, 0.01% active; active means well fitted inhibition curve with a large enough effect in the signal ratio, with a control signal flat, not every such curve was filed as active; inconclusive means small, poorly fitted or top-dose-only effect, or effect the other way, or a change in a side signal; the % refers to the signal ratio; further: potency means the concentration at half of the fitted maximal effect
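S3 HeLa cells stably expressing lamin A-EGFP splicing minigene plus DsRed2, 600 cells/well, 48 h compound exposure at 37C. Laser-scanning cytometry; analysed as GFP (500-530 nm)/RFP (575-640 nm) total intensity ratio; 0.5% DMSO vehicle.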
HPGD block: inhibitors of human 15-hydroxyprostaglandin dehydrogenase (HPGD); P15428; 150,000 tested, 4.3% active; Potency, µM, without a hit: top-dose activity change, negative = inhibition, usual class: inhibitors; purified HPGD, NADH fluorescence kinetic, PGE2 substrate; further: potency means the concentration at half of the fitted maximal effect
Target sequence (P15428 whole entry, looked up): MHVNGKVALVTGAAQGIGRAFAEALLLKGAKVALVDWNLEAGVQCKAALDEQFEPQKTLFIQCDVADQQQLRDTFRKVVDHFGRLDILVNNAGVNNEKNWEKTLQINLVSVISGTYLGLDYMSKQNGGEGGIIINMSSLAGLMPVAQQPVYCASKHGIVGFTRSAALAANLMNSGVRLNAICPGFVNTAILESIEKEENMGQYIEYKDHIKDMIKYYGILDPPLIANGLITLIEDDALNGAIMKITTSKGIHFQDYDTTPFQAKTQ
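NADH formation kinetics: reaction with 30 uM PGE2 and 1 mM NAD+ (final), 20 nM enzyme, Tris-HCl pH 8 with Tween 20, after 15 min compound preincubation at room temperature. Fluorescence change, last versus first of five reads.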
ALOX12 inhib: inhibitors of human 12-lipoxygenase (ALOX12); 150,000 tested, 0.12% active; P18054; Potency, µM (doses to about 57.1 µM), for the others: top-dose activity change, negative = inhibition, usual class: inhibitors; purified 12-hLO, xylenol orange hydroperoxide absorbance; active means well fitted inhibition curve with a large enough effect; inconclusive means small, poorly fitted or top-dose-only effect; further: potency means the concentration at half of the fitted maximal effect; nearly all actives have a fitted effect of over 55% in size
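Purified human 12hLO (150 nM), preincubated 15 min with compound, then 40 uM arachidonic acid for 30 min, room temperature, Hepes pH 7.0 with 0.01% Triton X-100. Hydroperoxide detected by ferrous iron/xylenol orange; 573/405 nm absorbance ratio gives reaction progress.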
PNC inhibitor: blocks assembly of the perinucleolar compartment | PC3M PTB-GFP, PNC prevalence imaging, 16 h; hits give low values | 140,000 tested, 3.1% active | activity change (PNC), negative = inhibition, % at 10 µM;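 active means readout at or below -70, meaning at least 70% loss of cells showing the perinucleolar compartment, a nuclear body marking cancer cells; inconclusive means readout between -30 and a set limit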;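 further: plate controls were DMSO wells for no effect and camptothecin positive control wells for full effect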
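PC3M cells stably expressing PTB-GFP, 750–1000 cells/well, treated 16 h at 37 °C with compound (23 nl of library stock), in duplicate. After paraformaldehyde fixation and Hoechst stain, imaged at 20x; PNC prevalence scored by image analysis.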
Numbers without * were called inactive; ? = inconclusive; . = no result shown; ! = not confirmed by another sample; [ ] = another dose, or the depositor's remark. Unless noted, the call rests on the fitted dose curve; in most records, active means well fitted inhibition curve with a large enough effect (not every such curve was filed as active); inconclusive means small, poorly fitted or top-dose-only effect, or another doubt; inactive means no such curve, though single readings can be large or run the other way. Unless noted, on the % scale 0 is the no-effect control and ±100 the full control effect.

SMILES	ALDH1A1 block	LMNA splice mod	HPGD block	ALOX12 inhib	PNC inhibitor
Cc1cc(C)c2c3c(sc2n1)C1(CCSCC1)C(C#N)=C(N)O3	25.1µM*	-4.5%	-17.3%	-0.9%	-25.3
CCCCc1ccc(NC(=O)CC(C)=O)cc1	-4.7%	2.9%	-5.2%	-3.0%	-126.9*
COC(=O)C1=C(C)NC(=S)NC1c1sccc1C (stereo not drawn)	11.2µM*	.	.	.	.
Cc1ccc(C(=O)NCc2cccs2)cc1S(=O)(=O)N1CCCCC1	?	-10.3%	0.8%	1.2%	19.2
CCc1c(C(=O)NC2CCCC2)csc1C	-2.0%	-3.9%	14.1µM*	-4.9%	-99.4*
CN(C)c1ccc(/C=N\NC(=O)c2cnc3ccccc3c2)cc1	-12.1%[13.5 µM]	.	-1.7%	1.6%[11.4 µM]	.
Cc1sc2nc(CSCC(=O)Nc3ccc(N4CCOCC4)cc3)[nH]c(=O)c2c1C	11.2µM*	.	.	.	.
COc1ccc(C(=O)c2ccccc2)c(O)c1	31.6µM*!	?	15.8µM*!	-5.1%	-16.0
O=[N+]([O-])c1ccc(Sc2nnnn2-c2ccccc2)c(Cl)c1	3.55µM*	?	-11.9%	-14.7%	-2.2
CCOC(=O)Nc1ccc(S(=O)(=O)Nc2cc(C)nc(C)n2)cc1	-1.7%	1.0%	-2.8%	9.7%	12.9
CCCn1c(C)cc(-c2csc(N)n2)c1C	11.2µM*	-0.2%	-25.4%	-14.1%	-2.2
COc1ccc(OCc2ccc(-c3nc(C#N)c(N4CCC(C)CC4)o3)o2)cc1	.	19.4%[46 µM]	.	.	.
CCCCNC(=O)C1CCCN1C(=O)NC1CCCCC1 (stereo not drawn)	3.6%	-6.7%	-9.1%	5.4%	-100.0*
COCCCNC(=O)/C(C#N)=C1\N=C(NC(=O)c2cccs2)c2ccccc21	3.98µM*	.	.	.	.
Cc1noc(C)c1-c1nccc(-n2ccnc2)n1	2.7%	?	-9.6%	-0.6%	.
COc1ccc(S(=O)(=O)N(C(=O)c2ccco2)c2cc3sc(=O)oc3c3ccccc23)cc1	25.1µM*	-0.6%	?	?	?
c1ccc(-n2c(SCC3CCCCO3)nnc2-c2cnccn2)cc1 (stereo not drawn)	?	9.5%	28.2µM*	-4.2%	-28.4
O=c1c(CCc2ccccc2)nc2cnc(N3CCOCC3)nc2n1Cc1ccc(F)cc1	?	.	-15.4%	0.5%	.
Oc1cccc(CN2CCCCC2)c1	3.8%	-7.8%	-6.1%	1.4%	0.5
Cc1ccc(CSc2nnc(-c3ccc4c(c3)OCO4)o2)cc1	-2.3%	?	-27.4%	-3.5%	5.9
Cc1noc(C)c1COC(=O)CCCc1c[nH]c2ccccc12	14.1µM*	4.9%	?	-6.2%	6.4
O=C(c1ccc(Cl)cc1)c1oc2ccccc2c1CS(=O)c1ccc(Cl)cc1 (stereo not drawn)	3.98µM*	?	-17.5%	-29.2%	?
CC(C)c1nn2c(=O)cc(COC(=O)c3ccccc3NC(=O)C3CCCCC3)nc2s1	.	-8.2%[46 µM]	.	.	.
COc1ccc(CN(C(=O)c2ccc(-c3ccccc3)[nH]2)C(C(=O)NCC2CCCO2)c2ccc(C)o2)cc1 (stereo not drawn)	10µM*	5.1%[0.0737 µM]	?	-3.2%	74.3
O=C(CSC1=NCCN1)c1ccccc1	-2.1%[13.5 µM]	.	-6.9%	2.4%[11.4 µM]	.
SMILES	ALDH1A1 block	LMNA splice mod	HPGD block	ALOX12 inhib	PNC inhibitor
Cc1ccc(NC(=O)CSC2=C(C#N)C(c3ccco3)CC(=O)N2)cc1 (stereo not drawn)	14.1µM*	-11.9%	-5.7%	-1.4%	-19.9
COc1cccc(-c2nc(Cn3c(=O)cc(C)c4c(C)nn(-c5ccccc5)c43)c(C)o2)c1OC	.	-8.7%[46 µM]	.	.	.
COCCNc1ccc(N2C(=O)C3CCCCC3C2=O)cc1[N+](=O)[O-] (stereo not drawn)	-3.2%	-1.6%[46 µM]	.	.	.
O=C(O)Cn1c(SCc2ccccc2)nc2ccccc21	7.6%	-0.3%	-5.3%	-1.1%	?
CC(C)c1ccc(O)c(N)c1	28.2µM*	-8.4%	-20.7%	?	16.8
Fc1ccc(NC(=S)Nc2cccnc2)cc1Cl	28.2µM*	?	.	.	.
Cc1c2oc3c(C)ccc(C(=O)NC4C(=O)NC(C(C)C)C(=O)N5CCCC5C(=O)N(C)CC(=O)N(C)C(C(C)C)C(=O)OC4C)c3nc-2c(C(=O)NC2C(=O)NC(C(C)C)C(=O)N3CCCC3C(=O)N(C)CC(=O)N(C)C(C(C)C)C(=O)OC2C)c(N)c1=O (stereo not drawn)	-2.8%	.	.	.	.
Cc1ccc(Cn2ccc(NC(=O)c3cc(-c4ccc5c(c4)OCO5)on3)n2)cc1	-3.0%	?	?	-9.6%	-3.4
CS(=O)(=O)N1CCc2cc(C(=O)N3CCCCC3)ccc21	-11.8%	-13.6%	3.16µM*	24.8%	-0.6
Cc1nnc(SCC(=O)Nc2ccc(N3CCOCC3)cc2)n1-c1ccccc1	-5.9%	16.3%	5.5%	-2.9%	4.1
O=C(c1ccc(CN2CCc3ccccc3C2)cc1)N1CCc2ccccc2C1	-11.6%	16.2%	3.16µM*	1.6%	16.2
COC(=O)NC(c1cccc(F)c1)C(C(C)=O)C(=O)OC (stereo not drawn)	2.7%[13.5 µM]	.	.	.	.
O=C(Nc1cccc(F)c1)N1CCC2(CCNCC2)CC1	?	.	1.9%	-0.6%	.
Cc1ccccc1OC(=O)n1c(=S)oc2cc(Cl)ccc21	7.08µM*	-9.5%	?	7.1%	-15.3
CN1CCN(C(=S)NC(=O)c2ccc(S(=O)(=O)N3CCOCC3)cc2)CC1	9.46µM*	-2.2%[46 µM]	.	.	.
c1ccc(-c2cc3c(N4CCOCC4)ncnc3s2)cc1	?	9.3%	?	5.4%	-96.6*
Nc1sc(-c2ccccc2)c(Cc2ccccc2)c1C(=O)O	10µM*	?	.	.	.
CC(=O)c1c(N2CCN(c3cccc(Cl)c3)CC2)nc(=S)n(-c2ccccc2)c1C	-3.0%	-15.8%	2.9%	-10.9%	?
COc1ccc(-n2nnc3c(SCc4ccccc4)ncnc32)cc1	12.6µM*	7.6%	15.8µM*	-3.8%	-15.0
Cc1cc(NC(=O)CSc2n[nH]c(N)n2)no1	6.6%	-18.8%[46 µM]	.	.	.
Cc1nc2ccccn2c1-c1csc(NCc2ccco2)n1	22.4µM*	?	?	-3.9%	14.6
CC(=O)NC(Cc1ccccc1)C(C)=O (stereo not drawn)	13.6%	.	.	.	.
CC1(C)OC(=O)C(=NNc2ccc(Cl)cc2)C(=O)O1	3.16µM*	15.3%	-27.0%	-16.3%	5.5
O=C(CCn1c(=O)sc2ccccc21)NCc1ccc2c(c1)OCO2	?	4.5%	-8.6%	2.6%	-118.9*
CC1CCc2c(C(=O)Nc3nccs3)csc2C1 (stereo not drawn)	1.7%	16.7%	7.08µM*	-13.9%	9.6
O=C(NCC1CCCO1)Nc1ccc2c(c1)OCO2 (stereo not drawn)	-2.2%	.	.	.	.
Cn1nnnc1SCCCNCc1cccc(OCc2ccccc2)c1	.	6.8%[46 µM]	.	.	.
Cc1c(N=Cc2ccc(O)c(Br)c2)cccc1[N+](=O)[O-]	22.4µM*	3.7%	?	-3.2%	?
COc1ccccc1-c1nc(-c2ccc(C)nc2OC)no1	?	-11.5%	-17.5%	-6.1%	-97.7*

Screening data deposited in PubChem by National Center for Advancing Translational Sciences (NCATS).
